In the library only some 17% were active in any assay of this set; here they are far more common.
TDP1 cell CPT: growth inhibition of DT40 Tdp1-/-;hTDP1 cells with camptothecin (screen for TDP1 inhibitors); chicken DT40 Tdp1-/-;hTDP1 cells + 20 nM CPT, ATP luminescence, 48 h; 420,000 tested, 12% active; Potency, µM (series often up to 46.2 µM), usual class: inhibitors; also: nearly all actives have a fitted effect of over 55% in size
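Chicken DT40 Tdp1-/- cells stably complemented with human TDP1 were seeded at 400 cells/well in medium containing 20 nM camptothecin, exposed to pin-transferred compounds, and grown at 37 °C for at least 48 hr. Viability was read as ATP luminescence.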
ClpP mod: qHTS Assay for Activators of ClpP | Potency, µM (top dose mostly 57.5 µM) | ATP-dependent Clp protease proteolytic subunit (Bacillus subtilis (strain 168)), P80244 | 340,000 tested, 1.9% active | AID 651965, 2013 | purified B. subtilis ClpP, FRET peptide cleavage, 20 min; active = well fitted falling curve with a large enough effect; inconclusive = small, poorly fitted or top-dose-only effect; inactive = no such curve, though single readings can be large or run the other way; also: the source files actives as falling curves though it sought activators and does not explain the sign; nearly all actives have a fitted effect of over 65% in size
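ClpP 10 microg/mL final, pH 8 Tris/KCl buffer with BSA, glycerol, Tween-20; compound pinned in; FRET-FV substrate; RT 20 min; Ex320/Em430; ΔFRET vs ADEP 5.8 microM, DMSO, no enzyme.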
TDP1 block: blocks human tyrosyl-DNA phosphodiesterase 1 | Q9NUW8 | recombinant TDP1, AlphaScreen DNA substrate cleavage | Potency, µM (series often up to 130 µM), actives largely listed as inhibitors | 350,000 tested, 0.28% active | AID 485290; also: nearly all actives have a fitted effect of over 40% in size
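Tdp1 1 nM final; 15 min RT w/ cpd; substrate 15 nM, 5 min; beads 10 ug/ml, 10 min; AlphaScreen read. Neg ctrl: no enzyme.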
DT40 TDP1 no CPT: qHTS for Inhibitors of human tyrosyl-DNA phosphodiesterase 1 (TDP1): qHTS in cells in absence of CPT | DT40 Tdp1-/- hTDP1 cells, no CPT, ATP luminescence, 48 h | Potency, µM (highest dose often 46.2 µM), hits mostly inhibitors | 420,000 tested, 15% active | AID 686978, 2013; also: nearly all actives have a fitted effect of over 55% in size
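Seeded 400 DT40-hTDP1 cells/well (vehicle DMSO, no 20 nM CPT); pinned compounds; ≥48 hr at 37 °C; CellTiter-Glo luminescence as viability measure.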
Of the large screens only hits and unclear results are named; the others gave an inactive call; ! = a repeat was not active. Unless noted, calls follow the shape of the dose curve; as a rule, active = well fitted curve in the direction sought with a large enough effect; inconclusive = small, poorly fitted or top-dose-only effect, or another doubt; inactive = no such curve, though single readings can be large; an effect the other way counts as inactive or inconclusive.

Cc1cc(C)c(NC(=S)NC(NC(=O)c2ccccc2)C(Cl)(Cl)Cl)c(C)c1 (configuration not stated)	TDP1 cell CPT inconclusive, DT40 TDP1 no CPT 5.8µM
COc1ccc(-c2c(C)nn3c(Cl)c(C)c(C)nc23)cc1	DT40 TDP1 no CPT inconclusive (no result: TDP1 block)
COCCN(C(=O)Nc1ccc(OC)cc1)c1nc2ccccc2s1	DT40 TDP1 no CPT inconclusive (no result: ClpP mod)
CCOCCOCC	none (no result: TDP1 cell CPT, ClpP mod, DT40 TDP1 no CPT)
CCCOC(=O)c1cccc(Nc2nc(-c3cccnc3)nc3ccccc23)c1	TDP1 cell CPT 9.2µM, DT40 TDP1 no CPT 3.3µM (no result: ClpP mod)
Cc1ccc(/C=C/c2onc(C)c2S(=O)(=O)N2CCC(C(=O)Nc3cccc(C#N)c3)CC2)cc1	TDP1 cell CPT 3.3µM, DT40 TDP1 no CPT 3.7µM
COc1ccc(N/C=C(\C#N)S(=O)(=O)c2ccc(Cl)cc2)c(OC)c1	none (no result: TDP1 block)
Cn1cnc(C(=O)NCc2ccc(CNC(=O)OC(C)(C)C)cc2)c1C(=O)NCc1ccc(CNC(=O)OC(C)(C)C)cc1	TDP1 cell CPT 20.6µM, DT40 TDP1 no CPT inconclusive
Cc1ccccc1Cn1c(SCc2ccc(C(=O)NC3CCCC3)cc2)nc2ccncc21	TDP1 cell CPT inconclusive, DT40 TDP1 no CPT inconclusive
COc1cccc(-c2cc(C(=O)O)[nH]n2)c1	none
CN(Cc1ccccc1)c1nc2c(c(=O)[nH]c(=O)n2C)n1CCOc1ccccc1	TDP1 cell CPT inconclusive, DT40 TDP1 no CPT 16µM
CN(C)c1nc(=NCc2ccco2)ss1	TDP1 cell CPT 0.15µM, DT40 TDP1 no CPT 0.037µM
CCc1cc2ccccc2nc1SCC(=O)N1CCN(C(=O)c2ccco2)CC1	TDP1 cell CPT inconclusive, DT40 TDP1 no CPT inconclusive
COc1ccc(-c2csc3ncnc(N4CCN(c5ccccc5Cl)CC4)c23)cc1	TDP1 cell CPT inconclusive, ClpP mod inconclusive, DT40 TDP1 no CPT inconclusive
CCOC(=O)C1(C)CCN1C(=O)c1ccc(F)c(Cl)c1 (configuration not stated)	none (no result: TDP1 block)
COc1ccc(OCc2nnc(SCC(=O)Nc3cccc(C(C)=O)c3)o2)cc1	none
O=C(O)CC1COc2ccccc2N1S(=O)(=O)c1ccc(Br)cc1 (configuration not stated)	none (no result: TDP1 block)
C=C1CC2C(=O)N(Cc3ccccc3)C(C(=O)O)C1N2C(=O)OC(C)(C)C (configuration not stated)	none (no result: TDP1 cell CPT, ClpP mod, DT40 TDP1 no CPT)
C=CCOc1cccc(C(=O)/C=C2/C(=O)Nc3ccccc32)c1	TDP1 cell CPT 7.3µM, DT40 TDP1 no CPT 6.5µM (no result: TDP1 block)
Cc1ccc(C2=NN=C(NC(=O)C(F)(F)F)SC2)cc1	none
CC(c1ccccc1)N(CCC(c1ccccc1)C1CCOC(C)(C)C1)C(=O)c1ccco1 (configuration not stated)	TDP1 cell CPT inconclusive, DT40 TDP1 no CPT 18µM
COc1cccc2sc3cc(C#Cc4ccccn4)ccc3c(=O)c12	TDP1 cell CPT 18µM, TDP1 block 45µM, DT40 TDP1 no CPT 16µM
COc1ccc(C2/C=C\CN(C(=O)C3CC3)[C@H](Cc3ccccc3)C(=O)N2Cc2ccc(F)cc2)cc1 (some centres not stated)	TDP1 cell CPT 16µM, DT40 TDP1 no CPT 23µM
NCCC1CN(C(=O)OCc2ccccc2)c2ccccc21 (configuration not stated)	TDP1 cell CPT 5.8µM, DT40 TDP1 no CPT 5.2µM (no result: TDP1 block)
COCc1cc(=O)n2[nH]c(C(C)(C)C)cc2n1	none (no result: ClpP mod)
CN(C)S(=O)(=O)c1ccc(NC(=O)Cc2ccc(S(=O)(=O)N3CCOCC3)s2)cc1	none (no result: ClpP mod)
CCN(CC)S(=O)(=O)c1cc(C(=O)Oc2cccc(-c3cnc4ccccc4n3)c2)ccc1OC	TDP1 cell CPT inconclusive, DT40 TDP1 no CPT 21µM
COc1cc2c(cc1NC(=O)c1cccc(F)c1)CCCC2	TDP1 cell CPT inconclusive, DT40 TDP1 no CPT inconclusive
CO[C@@H]1COC(=O)C/C=C\[C@H](C)[C@H](OC)COC(=O)[C@H](C)NC(=O)C/C=C\[C@H]1C	none (no result: TDP1 cell CPT, ClpP mod, DT40 TDP1 no CPT)
COc1cc2c3nnc(-c4ccc(F)cc4)c-3cn(Cc3ccc(F)cc3)c2cc1OC	TDP1 cell CPT 2.3µM, DT40 TDP1 no CPT 2.6µM
O=C(CN1C(=O)/C(=C/c2ccc(C(F)(F)F)cc2)Sc2ccccc21)NCCCN1CCOCC1	TDP1 cell CPT 25.9µM, DT40 TDP1 no CPT inconclusive
CCOc1cc(S(=O)(=O)N(CC)CC)c(OCC)cc1-n1cnnn1	ClpP mod 16µM
CCOC(=O)C1=C(C)N=C2SC(C(=O)OC)=CC(=O)N2C1c1cc(OC)c(OC)c(OC)c1 (configuration not stated)	none
NC1(C(=O)O)CSSC1	DT40 TDP1 no CPT 7.3µM (no result: TDP1 block)
O=C(O)CCc1ccc(-c2ccc(Br)cc2)o1	none
CC(=O)Nc1ccc2c(c1)Cc1ccc(Cl)cc1-2	none (no result: ClpP mod, TDP1 block)
O=C(COc1cccc(Cl)c1)N1CCC(c2nc3ccccc3o2)CC1	TDP1 cell CPT inconclusive, DT40 TDP1 no CPT inconclusive
Cc1cc(Cl)c2oc(C(=O)N3CCOCC3)c(C)c2c1	TDP1 cell CPT inconclusive (no result: TDP1 block)
CCOc1cccc2sc(N(CCN(CC)CC)C(=O)c3cccc([N+](=O)[O-])c3)nc12	TDP1 cell CPT inconclusive, DT40 TDP1 no CPT inconclusive
Cc1cccc(OCC(=O)Nc2ccc3c(c2)nc(CCN2CCN(c4ccccn4)CC2)n3C)c1	TDP1 cell CPT 23µM, DT40 TDP1 no CPT 18µM
CC(=O)N/C(=C\c1ccccc1)C(=O)OCc1cccc(S(=O)(=O)N(C)C)c1	TDP1 cell CPT 16µM, DT40 TDP1 no CPT inconclusive (no result: TDP1 block)
CCOC(=O)c1ccc(NC(=O)c2nc[nH]c2C(=O)NCCCCNC(=O)c2[nH]cnc2C(=O)Nc2ccc(C(=O)OCC)cc2)cc1	TDP1 cell CPT inconclusive, DT40 TDP1 no CPT 4.6µM
COc1cccc(OCc2nc3ccccc3n2Cc2ccccc2)c1	TDP1 cell CPT inconclusive, DT40 TDP1 no CPT 18.4µM
CCN(CC)CCn1c(=N)n(CC(=O)c2ccc(C)cc2)c2ccccc21	TDP1 cell CPT 16µM, DT40 TDP1 no CPT 13µM (no result: TDP1 block)
CCCCOC(=O)c1ccc(NC(=O)C(=O)NCCN(C)C)cc1	TDP1 cell CPT inconclusive, DT40 TDP1 no CPT 21µM (no result: TDP1 block)
O=C(c1ccco1)N1CCN(c2nc(C3CC3)nc3sc4c(c23)CCCC4)CC1	TDP1 cell CPT 26µM, DT40 TDP1 no CPT inconclusive
CCc1nn(CC(=O)NCc2ccc(OC)c(OC)c2)c(=O)c2cc3sc(C)cc3n12	TDP1 cell CPT inconclusive
Cc1csc2nc(O)c(C(=O)NCCCc3ccccc3)c(=O)n12	TDP1 cell CPT 15µM, DT40 TDP1 no CPT 15µM
CCC(=O)Nc1ccccc1-c1nc2ccccc2n(CC(=O)c2ccc(C)c(C)c2)c1=O	TDP1 cell CPT inconclusive, DT40 TDP1 no CPT inconclusive
O=c1[nH][nH]c2c1[C@H](C1CCCC1)O[C@H](CCc1ccccc1)C2	TDP1 cell CPT 20.6µM, DT40 TDP1 no CPT 18.4µM (no result: TDP1 block)
COc1ccc(NC(=O)C2CCN(S(=O)(=O)c3c(C)noc3/C=C/c3ccc(C)cc3)CC2)cc1Cl	none
CC(=O)N(O)CCCCCNC(=O)CCC(=O)N(O)CCCCCNC(=O)CCC(=O)N(O)CCCCCN	TDP1 cell CPT 20.6µM!, DT40 TDP1 no CPT 11.6µM!

Compound activity deposited in PubChem BioAssay by National Center for Advancing Translational Sciences (NCATS).
